The list is not random: actives were taken first. Their share in the collection is about 2.6%.
PKA-R2B act – PKA-R2B complex activation | P22694+P31323 | PKA-R2B holoenzyme dissociation, Cy5-IP20 fluorescence polarization; R2B truncated from residue 108, S112A mutant; 0% DMSO only, 100% 113 µM cGMP | activation, % at 11.4 µM | 340,000 compounds, 0.079% hits | AID 504700;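 active = activation above a cutoff set at the mean over all compounds plus 3 SD, cut at about 18% in these data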;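 also: higher means more holoenzyme dissociation and a rise in polarization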
Target sequence (P31323 whole entry, looked up, other chains not shown, the tested form may be a part): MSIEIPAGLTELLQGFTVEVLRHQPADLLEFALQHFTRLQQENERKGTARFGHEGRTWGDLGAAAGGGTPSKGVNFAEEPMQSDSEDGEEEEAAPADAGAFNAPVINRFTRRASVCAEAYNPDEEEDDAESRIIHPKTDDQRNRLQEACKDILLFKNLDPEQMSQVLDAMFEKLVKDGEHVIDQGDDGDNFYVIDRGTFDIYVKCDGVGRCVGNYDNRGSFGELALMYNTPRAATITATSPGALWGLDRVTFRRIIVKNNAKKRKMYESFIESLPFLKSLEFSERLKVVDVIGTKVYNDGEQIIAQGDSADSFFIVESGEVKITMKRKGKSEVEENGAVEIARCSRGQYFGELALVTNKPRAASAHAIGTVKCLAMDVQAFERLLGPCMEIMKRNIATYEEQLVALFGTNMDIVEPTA
PAFAH1B3 FP inh – PAFAH1B3 (human) inhibition; 340,000 compounds, 0.28% hits; inhibition, % at 3.39 µM; AID 492972; recombinant PAFAH1B3, FP-rhodamine probe, fluorescence polarization;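 active = inhibition above the screen-wide average of all tested compounds plus 3 SD, cut at about 25% in these data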
pPAFAH FP inh – inhibitors of human plasma PAF acetylhydrolase (pPAFAH). 330,000 compounds, 1.5% hits. AID 463082. recombinant pPAFAH, FP-rhodamine probe fluorescence polarization. inhibition, % at 3.39 µM. Q13093;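 active = inhibition above the mean inhibition across the screen plus 3 SD, cut at about 25% in these data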;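 also: inhibitors block binding of the rhodamine activity-based probe so polarization drops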
PAFAH2 inh – inhibitors of human PAFAH2. AID 492956. 340,000 compounds, 0.99% hits. inhibition, % at 3.39 µM. Q99487. recombinant PAFAH2, FP-rhodamine activity probe, fluorescence polarization;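 active = inhibition above the mean over all tested compounds plus 3 SD, cut at about 30% in these data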;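 also: inhibitors block probe labeling of enzyme so polarization drops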
PKA-R1A activ – activators of PKA-R1A complex; PKA-R1A dissociation, Cy5-IP20 fluorescence polarization; scaled: DMSO 0%, 113 µM cGMP 100%; activation, % at 11.4 µM; P00514+P68181; 340,000 compounds, 0.083% hits;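 active = percent activation above the mean of all tested compounds plus 3 SD, cut at about 19% in these data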;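 also: higher means more PKAc released from R1A so a rise in polarization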
PAFAH1B2 FP inh – inhibitors of human PAFAH1B2; P68402; recombinant PAFAH1B2, FP-rhodamine activity probe, fluorescence polarization; inhibition, % at 3.39 µM; 340,000 compounds, 1.2% hits;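 active = inhibition above the mean of all tested compounds plus 3 SD, cut at about 24% in these data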
A number is an active result; n = inactive; x = no result shown.

SMILES | PKA-R2B act | PAFAH1B3 FP inh | pPAFAH FP inh | PAFAH2 inh | PKA-R1A activ | PAFAH1B2 FP inh
CC(=O)c1ccccc1C(=O)N1CCCC(CCC(=O)N2CCN(c3ccccn3)CC2)C1 (stereo not drawn) | n | n | n | n | n | n
Nc1nc2c(nc(N3CCCCC3)n2[C@@H]2O[C@H](CO)[C@@H](O)[C@H]2O)c(=O)[nH]1 | n | n | n | n | n | n
Cc1oc(C(=O)O)cc1COc1cccc2cccnc12 | n | n | 28.1 | n | n | n
O=C(COC(=O)CCSc1ccccc1)Nc1cc(F)ccc1F | n | n | n | n | n | 32
O=C(NNC(=S)NC(=O)C12CC3CC(CC(C3)C1)C2)c1ccncc1 | n | n | n | n | n | 45.4
Cc1cc(C)c2c(ccc3ccccc32)n1 | n | n | x | n | n | n
Cc1ccc(S(=O)(=O)N(C)C)cc1NC(=O)COC(=O)C1=COCCO1 | n | n | n | n | n | n
O=S(=O)(c1ccc(Cl)cc1)N1CCC(c2nc3ccccc3[nH]2)CC1 | n | n | n | n | n | 27.2
COc1ccccc1NC(=O)c1ccc(NC(=O)COC(=O)c2ccc(O)cc2)cc1 | n | n | 26 | 50 | n | n
Nc1ccc(Br)c2c1C(=O)c1ccccc1C2=O | x | x | 25 | x | x | x
O=[N+]([O-])c1ccccc1S(=O)(=O)Nc1cccc(-c2ccc(N3CCOCC3)nn2)c1 | n | n | n | n | n | n
C[n+]1c(-c2ccccc2)cc2c(=Cc3ccc([N+](=O)[O-])cc3)c3ccccc3n21 | n | 39 | x | 81 | n | n
CN(CCc1ccccc1)C(=O)c1cccc(NC(=O)Cc2cccc(NC(=O)C3CCN(C(=O)c4ccccc4)CC3)c2)c1 | n | n | x | n | n | n
O=C(CN1CCN(S(=O)(=O)c2ccccc2)CC1)NC1CC1 | n | n | n | n | n | n
Cc1c(NC(=O)C23CC4CC(CC(C4)C2)C3)c(=O)n(-c2ccccc2)n1C | n | n | n | n | n | n
CSc1ccc(CN(C)C(=O)c2ccc(S(=O)(=O)Nc3ccccc3)cc2)cc1 | n | n | 32.2 | n | n | n
COc1ccc(NS(=O)(=O)c2cccc(-c3nnc4n3CCCCC4)c2)cc1 | n | n | 28.5 | n | n | n
Cc1ccc(/C=N/Nc2ccc(C(=O)O)cc2)s1 | n | n | 26 | n | n | n
Cc1c(N)cc(S(=O)(=O)O)cc1NC(=O)c1cccc([N+](=O)[O-])c1 | n | n | x | n | n | n
O=C(O)CC1c2ccccc2CCN1S(=O)(=O)c1ccc(F)cc1 (stereo not drawn) | n | n | n | n | n | 31
COc1cc(C2Nc3cccc4cccc(c34)N2)ccc1O | n | 37 | n | n | n | 25
O=C(NC1CCCCC1)c1sc(=S)n2c1[nH]c(=O)c1ccccc12 | n | 32 | 32 | 56 | n | 42
O=C(O)C/C(=C\c1cc2c(cc1Br)OCO2)c1nc2ccccc2s1 | n | n | n | n | n | 73
CC(=O)NCc1ccc(C(=O)COC(=O)COc2ccc(Cl)c(C)c2)s1 | n | n | 27 | n | n | n
Cc1ccc(SCCC(=O)OCC(=O)Nc2ccc(C(N)=O)cc2)cc1 | n | n | n | n | n | 26
SMILES | PKA-R2B act | PAFAH1B3 FP inh | pPAFAH FP inh | PAFAH2 inh | PKA-R1A activ | PAFAH1B2 FP inh
O=C(Nc1ccc(OC(F)(F)F)cc1)c1[nH]ncc1[N+](=O)[O-] | n | n | n | 37 | n | n
CCOc1ccc(C2C3=C(CCCC3=O)Nc3ccc4ncccc4c32)cc1 (stereo not drawn) | n | n | 29 | n | n | n
CCC(=O)N(c1ccc(C(=O)O)cc1)c1nc(-c2ccc(OC)cc2)c(C)s1 | n | n | n | n | n | n
O=C(/C=C/c1ccc(S(=O)(=O)N2CCOCC2)cc1)NCc1ccccc1F | n | n | n | n | n | n
CC(=O)C(C(c1ccccc1)N1CCCc2ccccc21)N1CCOCC1 (stereo not drawn) | n | n | x | n | n | n
CNc1ccccc(C(=O)/C=C/c2ccccc2OC)c1=O | n | n | 28 | n | n | n
Cc1ccc(NS(=O)(=O)c2cccc(C(=O)NC3CCN(Cc4ccccc4)CC3)c2)cc1 | n | n | x | n | n | n

Bioassay records (PubChem)
